Source: PubChem BioAssay AID743332 (Broad Institute, 2014)
Entries with a potency or affinity are not part of this list.

These compounds were tested against Caspase-6 (Homo sapiens) (UniProt P55212) (assay: human caspase-6 inhibitors, dose response, biochemical, VEID-R110 fluorescence, dry powder retest (AID 743332)). Details: purified caspase-6, Z-VEID-R110 cleavage fluorescence; series mostly up to 35 µM; activity change, negative = inhibition: at the top concentration;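 active = at least 35% decrease in signal relative to neutral control well mean; inactive = the rest, opposite-direction activity included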.
Caspase-6 (Homo sapiens), sequence (P55212 24-179 limits assumed): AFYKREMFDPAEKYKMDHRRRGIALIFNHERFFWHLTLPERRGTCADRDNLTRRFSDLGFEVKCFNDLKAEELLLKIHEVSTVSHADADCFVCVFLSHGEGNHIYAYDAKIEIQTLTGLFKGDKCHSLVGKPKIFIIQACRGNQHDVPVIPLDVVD
Caspase-6 (Homo sapiens), sequence (P55212 194-293 limits assumed): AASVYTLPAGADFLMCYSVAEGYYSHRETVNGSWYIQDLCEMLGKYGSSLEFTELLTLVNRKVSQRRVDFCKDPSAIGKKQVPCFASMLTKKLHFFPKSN

Activity change, negative = inhibition, inactive:
O=C(C1COc2ccccc2O1)N1CCN(S(=O)(=O)c2ccccc2)CC1 (stereo not given) -3.24%
O=C(c1ccccc1)N1CCN(S(=O)(=O)c2cccnc2)CC1 5.36%
Cc1cccc(C(=O)N2CCCN(S(=O)(=O)c3ccc4c(c3)OCCO4)CC2)c1 25%
Cc1ccc(C(=O)N2CCN(S(=O)(=O)c3ccccc3)CC2)o1 0.801%
COc1ccc(S(=O)(=O)N2CCN(C(=O)c3ccccc3)CC2)cc1 1.2%
CC(=O)Nc1ccc(C(=O)N2CCN(S(=O)(=O)c3ccc(C)cc3)CC2)cc1 -10.9%
O=C(c1ccc2c(c1)OCCO2)N1CCN(S(=O)(=O)c2ccccc2)CC1 6.42%
Cc1ccc(S(=O)(=O)N2CCCN(C(=O)c3ccoc3)CC2)cc1 1%
Cc1ccc(C(=O)N2CCCN(S(=O)(=O)c3ccc(C)cc3)CC2)cc1 9.58%
Cc1ccc(S(=O)(=O)N2CCN(C(=O)C3COc4ccccc4O3)CC2)cc1 (stereo not given) 5.54%
O=C(c1ccccc1)N1CCN(S(=O)(=O)c2ccc(Cl)cc2)CC1 3.42%
O=C(c1ccccc1)N1CCCC(NS(=O)(=O)c2ccccc2)C1 (stereo not given) 7.3%
O=S(=O)(c1ccccc1)N1CCN(Cc2ccccc2)CC1 1.29%
O=C(c1ccccn1)N1CCN(S(=O)(=O)c2ccccc2)CC1 5.53%
Cc1ccc(C(=O)N2CCN(S(=O)(=O)c3ccc4c(c3)OCCO4)CC2)cc1 -11%
O=C(c1cccnc1)N1CCN(S(=O)(=O)c2cccnc2)CC1 8.03%
O=C(C1COc2ccccc2O1)N1CCN(S(=O)(=O)c2ccccc2F)CC1 (stereo not given) -2.1%
Cc1ccc(C(=O)N2CCN(S(=O)(=O)c3ccccc3)CC2)cc1 4.95%
[O-][n+]1c2c(nn1-c1ccccc1Cl)-c1nonc1CC2 4.6%
COc1ccc(C(=O)N2CCN(S(=O)(=O)c3ccccc3)CC2)cc1 20.3%
O=C(c1ccc(F)cc1)N1CCCN(S(=O)(=O)c2ccc(F)cc2)CC1 5%
Cc1ccc(C(=O)N2CCN(S(=O)(=O)c3ccc(C)cc3)CC2)cc1 4.57%
[O-][n+]1c2c(nn1-c1ccccc1)-c1nonc1CC2 4.39%
CC(=O)N1CCCc2cc(S(=O)(=O)N3CCN(C(=O)C4COc5ccccc5O4)CC3)ccc21 (stereo not given) 12%
CC(=O)Nc1ccc(S(=O)(=O)N2CCN(C(=O)c3ccccc3)CC2)cc1 10.7%
Cc1ccc(S(=O)(=O)N2CCN(C(=O)c3ccccc3)CC2)cc1 8.23%
CC(=O)Nc1ccc(S(=O)(=O)N2CCN(C(=O)c3ccc(C)cc3)CC2)cc1 5.54%
O=C(c1ccoc1)N1CCN(S(=O)(=O)c2cccnc2)CC1 5.59%
O=C(c1cccs1)N1CCN(S(=O)(=O)c2ccccc2)CC1 0.185%
Cc1ccc(S(=O)(=O)N2CCN(C(=O)c3ccco3)CC2)cc1 3.21%
